# Source: PubChem
# Many of the other results were omitted from the sample, so hits are more common in it than they were.
# mHTT CaM bind = disrupts binding of mutant huntingtin to calmodulin; inhibition, % at 15 µM; actives 3.6% (n = 190,000); AID 1671202; AlphaScreen His-mHTT/GST-CaM binding, luminescence; P42858;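 note: 0% = both proteins with DMSO and 100% = one protein alone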
# Pf apPOL block = Pf-apPOL DNA polymerase inhibition | Recombinant Pf-apPOL, molecular beacon fluorescence, 1.5 h | inhibition, % at 10 µM | actives 0.25% (n = 210,000) | AID 1794808
# Starred values were filed as active, the others as inactive; · = not tested or not shown. Cut-off read from the data, not from the text of the source: active = inhibition above about 50%; inactive = the rest.
SMILES,mHTT CaM bind,Pf apPOL block
COc1cccc(-c2nc(C=Nc3ccc(Br)cc3Br)c(O)o2)c1,-4,-13
N#CSC(CS(=O)(=O)c1cccc([N+](=O)[O-])c1)c1ccccc1 (centres undefined),94*,-7
O=C(C1CCOC1)N1CCCn2nc(-c3cccc(Cl)c3)cc2C1 (centres undefined),-5,0
Cc1ccc2[nH]cc(CCN3CC(C(=O)Nc4nc5c(C)cccc5s4)CC3=O)c2c1 (centres undefined),81*,-1
COc1ccc(C)cc1NC(=O)N1CCc2nc(-c3ccc(F)cc3)ncc2C1,4,-7
CN(C)c1ccc(-c2ccc3oc(C4CCCN4C(=O)C4CC4)nc3c2)cc1 (centres undefined),89*,-13
O=C(c1ccco1)N1CCc2nc3cc(-c4ccccc4Cl)[nH]n3c(=O)c2C1,2,-1
COc1ccccc1C1=NN(C(=O)CN2CCOCC2)C(c2ccccc2Cl)C1 (centres undefined),38,-4
O=C(O)CC(C(=O)O)N1C(=O)C(=Cc2cccc(Br)c2)SC1=S (centres undefined),-1,-14
O=C(CSc1nnc(-c2ccco2)c(-c2ccco2)n1)c1ccc(Cl)cc1,61*,-6
Cc1n[nH]c(C)c1Sc1ccccc1N=Cc1cc(Cl)ccc1O,31,-6
CCCn1cc(C2=CCN(C(=O)NCc3ccccc3)CC2)c2cccnc21,32,-6
O=C1N=c2ccccc2=C1c1sc(Nc2cccc(O)c2)nc1O,61*,-1
COc1cccc(C2C=C(c3cccc(Br)c3)Nc3nnnn32)c1 (centres undefined),-13,-6
Cc1nc2sccn2c1-c1csc(Nc2ccc([N+](=O)[O-])cc2)n1,10,-1
CC(C)(C)CC(C)(C)c1ccc(OCC(O)C[N+](C)(C)C)cc1 (centres undefined),28,-1
CCc1ccc(N(CC(=O)N2CCc3ccccc3C2)S(C)(=O)=O)cc1,22,-5
COc1cc(-c2noc(C)n2)ccc1OCc1ccc(C)cc1,-6,2
CC(C)C(=O)NC(c1ccc(Cl)cc1)c1ccc2cccnc2c1O (centres undefined),95*,-11
Cc1cc2oc(=O)cc(C)c2cc1NC(=O)c1cccc(Br)c1,0,-1
CC1CCC(NC(=O)C2c3ccccc3C(=O)N2Cc2ccccc2Cl)CC1 (centres undefined),8,-3
CCS(=O)(=O)c1ncc(Cl)c(C(=O)Nc2ccc(Oc3ccccc3)cc2)n1,98*,-3
Cc1ccc(C2C(C#N)=C(N)SC(N)=C2C#N)s1,15,44
Cc1ccc(-n2[nH]c(C)c(C=Nc3ccccc3Br)c2=O)cc1,0,-4
O=C1Nc2ccc(Br)cc2/C1=C/c1ccc(F)cc1,14,0
SMILES,mHTT CaM bind,Pf apPOL block
Oc1c(Cl)cc(Cl)cc1C=NN=Cc1cc(Cl)cc(Cl)c1O,·,1
COc1ccccc1C1CC(c2cc(Cl)ccc2O)=NN1 (centres undefined),47,-7
CCOc1ccc(CN2CCc3nc(Nc4cccc(OC)c4)ncc3C2)cc1,20,-12
CC(/C=C/c1cccnc1)=C\C(=O)O,9,-6
Cc1ccc2c(c1)NC(C)(C)c1ssc(=Nc3ccc(Cl)cc3Cl)c1-2,62*,·
CC(C)CC(=O)NC(c1cccs1)c1ccc2cccnc2c1O (centres undefined),100*,-1
O=C(COc1ccc(F)cc1)N1CCC(CCOc2ccccc2)CC1,70*,-3
COc1ccc(NC(=O)COc2ccccc2)c2ccccc12,-24,74*
Cc1ccc(C)c(N2CCN(C(=O)c3cccc(-c4nccnc4N(C)C)c3)CC2)c1,44,0
CC(C)(C)n1nc2c(c1NC(=O)c1c(F)cccc1Cl)CSC2,26,0
COc1ccc(-c2ccccc2)cc1NCc1ccc2c(c1)OCO2,57*,-2
Clc1ccc(CN2CCc3nc(Nc4ccc5c(c4)OCO5)ncc3C2)cc1,36,-1
CCN(CC)C(=O)CC[C@H]1CC[C@]2(CCCN(Cc3cccs3)C2)O1,-4,-5
COc1ccc(-c2cc3c(c4c2ccn4C)C2CCC3C2)cc1F (centres undefined),47,-3
O=[N+]([O-])c1ccc(O)c(C=Nc2nc3c(O)cccc3s2)c1,13,-5
O=C(Cn1cnc([N+](=O)[O-])n1)Nc1cc(Oc2ccc(F)cc2)cc([N+](=O)[O-])c1,29,0
O=C(Nc1nnc(C2CC(=O)N(c3ccccc3)C2)o1)c1ccccc1 (centres undefined),2,-1
Cc1ccc(SC[C@H](c2ccccc2)N2CCN(CCc3ccccc3)CCC2=O)cc1,100*,6
COc1cc(/C=C2\SC(=O)N(Cc3ccc(Cl)cc3)C2=O)ccc1O,29,-1
Cc1ccsc1CN1CCC(c2nc(-c3ccncc3)n[nH]2)CC1,15,-7
NS(=O)(=O)c1ccc(NC(=O)CN2C(=O)NC(=CC=Cc3ccccc3)C2=O)cc1,20,-4
O=C(O)CCCNC(=O)c1ccncc1,0,1
COc1ccc(C(=O)NC(C)C23CC4CC(CC(C4)C2)C3)cc1 (centres undefined),2,-5
O=C(C1CC(=O)N(c2ccc(F)cc2)C1)N1CCC(COCc2ccccc2)CC1 (centres undefined),23,-14
COc1cccc(-c2oncc2CN2CCN(c3ccccc3)CC2)c1,19,-1
SMILES,mHTT CaM bind,Pf apPOL block
Cc1cc(C2CCCN2Cc2cn[nH]c2-c2ccccc2)on1 (centres undefined),25,-3
COc1cccc2c1OC(C)(C)N1N=C(c3cccs3)CC21 (centres undefined),61*,-26
Cc1cccc(NC(=O)c2sc3nc(-c4ccccc4)cn3c2C)n1,50*,-1
O=C1C(N2CCOCC2)=CC(=NS(=O)(=O)c2ccccc2)c2ccccc21,72*,-6
CC1CCCCC1N1C(=O)c2ccccc2C1C(=O)NC1CCCCC1 (centres undefined),52*,-3
O=C(NC(Nc1ccc([N+](=O)[O-])cc1)C(Cl)(Cl)Cl)c1cccs1 (centres undefined),34,0
CCn1c(C2CCN(Cc3ccc(Cl)cc3)C2)nc2cccnc21 (centres undefined),57*,-12
Cc1ccc(/C=C2/SC(N3CCCCC3)=NC2=O)cc1,7,-5
CC(=O)C1=C(O)C(=O)N(CCc2ccccc2)C1c1cccc([N+](=O)[O-])c1 (centres undefined),8,-3
CCOC(=O)N1CCC(NC(=O)C2=C(C)C(=O)OC23CCCCCC3)CC1,6,-4
O=C1C(Nc2ccccc2)=CC(c2ccccc2F)N1c1ccccc1 (centres undefined),-3,-3
